These results are taken from PubChem BioAssay AID720604 (Broad Institute, 2013).

Potency and affinity values are given separately. Records with an inconclusive call do not appear. A call without a number means that no potency is given here. Active and inactive are the calls of the source.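 How the source made its calls: active means compound lowering viability with a fitted half-effect dose within twice the top dose in every timed run; inconclusive means timed runs disagree on the call; inactive means inactive in every run, including a rising signal.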

A short description of the experiment: HUVEC endothelial cell viability loss, dose response, cytotoxicity control for HRAS target identification, CellTiter-Glo ATP luminescence, 8/24/48 h, dry powder (AID 720604). A general note: ATP-based viability assays read luminescence as a measure of living cells.

For the compound `Cc1onc(C(=O)N2CCN(C(c3ccncc3)c3ccncc3)CC2)c1[N+](=O)[O-]`, the result was inactive. For the compound `Cc1onc(C(=O)N2CCN(C(c3ccc(Cl)cc3)c3ccc(Cl)cc3)CC2)c1[N+](=O)[O-]`, the result was inactive.
